Pf growth 48h: inhibits P. falciparum growth in the first generation, 48 h; AID 504832; P. falciparum luciferase growth in erythrocytes, 48 h; actives 5.9% (n = 310,000); Potency, µM (doses to about 28.7 µM), without a hit: top-dose activity change, negative = inhibition, usual class: inhibitors; also: potency is read from the fitted curve at half-maximal effect; % is scaled to controls: 0 for no effect and ±100 for the full control effect
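Growth was read as firefly luciferase luminescence after a 48 h, 37 C, 5% CO2 exposure of compounds to reporter-bearing P. falciparum cultures (0.1% parasitemia, 2% hematocrit final) in Albumax-supplemented RPMI 1640.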
LASV entry inh: inhibitors of Lassa virus binding or cell entry; Lassa virus pseudotype entry inhibition, cell reporter; Potency, µM (top dose mostly 37.9 µM), inactives show at the highest dose activity change, negative = inhibition, hits mostly inhibitors; actives 1.2% (n = 300,000); AID 540256; calls by dose curve; tested in HEK293 cells; also: potency is read from the fitted curve at half-maximal effect; % is scaled to controls: 0 for no effect and ±100 for the full control effect; nearly all actives have a fitted effect of over 50% in size
Pf growth 96h: inhibits malaria parasite growth, 96 h | P. falciparum luciferase reporter growth, 96 h | Potency, µM (highest dose often 28.7 µM), inactives show at the top dose activity change, negative = inhibition, most hits filed as inhibitors | actives 6.9% (n = 320,000); also: potency is read from the fitted curve at half-maximal effect; % is scaled to controls: 0 for no effect and ±100 for the full control effect
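96 h incubation, 37 C, 5% CO2, of luciferase-reporter P. falciparum-infected RBCs (2% hematocrit, 0.05% parasitemia final) with test compounds; endpoint luminescence.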
CHX counter: counter-screen hit for Shiga toxin inhibitors, cycloheximide; actives 12% (n = 300,000); max response, %; cell reporter, cycloheximide protein synthesis inhibition counterscreen; in the data active = max response mostly above about 13%, no sharp cut-off; inactive = mostly below about 14%; also: read at 38.3 µM for the half of the compounds with a filed dose; 0% is about no effect
Shiga toxin inh: blocks Shiga toxin action in Vero cells | AID 2315 | Vero cells, Shiga toxin protein synthesis inhibition reporter | inhibition, % at 38.7 µM | actives 9.2% (n = 290,000); in the data active = inhibition mostly above about 28%, no sharp cut-off; inactive = mostly below about 43%; also: 0% is about no effect
Marburg entry inh: Marburg virus entry inhibition | Potency, µM (highest dose often 37.8 µM), inactives show top-dose activity change, negative = inhibition, actives largely listed as inhibitors | AID 540276 | actives 1.8% (n = 300,000) | Marburg virus pseudotyped entry inhibition, cell reporter; calls by dose curve; tested in HEK293 cells; also: potency is read from the fitted curve at half-maximal effect; % is scaled to controls: 0 for no effect and ±100 for the full control effect
An asterisk follows results filed as active; i = inactive; ? = inconclusive; / = no result shown; [ ] = remark or other dose. The list is not random: actives were taken first. Their share in the collection is about 19%. Unless noted, calls follow the shape of the dose curve; as a rule, active = well fitted inhibition curve with a large enough effect; inconclusive = small, poorly fitted or top-dose-only effect, or another doubt; inactive = no such curve, though single readings can be large or run the other way.

SMILES	Pf growth 48h	LASV entry inh	Pf growth 96h	CHX counter	Shiga toxin inh	Marburg entry inh
CSc1oc(-c2ccc(F)cc2)nc1S(=O)(=O)c1ccccc1	-14%	2%	?	19*	-24	-2%
Cn1c(NCc2ccco2)nc2c1c(=O)n(Cc1ccc(Br)cc1)c(=O)n2C	9.3µM*	6%	/	-1	-9	-22%
O=C(Nc1ccc2ccccc2c1)c1ccc(NS(=O)(=O)c2ccc(Br)s2)cc1	32%	-2%	66%	36*	46*	?
N#C/C(=C\c1ccc(Oc2ccc(C(F)(F)F)cc2[N+](=O)[O-])cc1)c1nc2ccccc2[nH]1	?	?	74%	15	15	?
CC(C)CCNC(=O)c1ccc2c(c1)ncn2C1CCCC1	56%	?	?	34*	124*	-12%[46.1 µM]
CC(C)=CC(=O)Nc1nnc(-c2ccccc2C)s1	63%	1%	6%	28*	77*	?
CCOc1ccc(C(=O)c2nc3c(n2O)CCCC3)cc1	75%	3%	?	23*	30	6%
Cc1ccccc1/C=N/N1CCN(c2ccccc2)CC1	61%	20%	-19%	50*	103*	?
Cc1cc(N2C(=O)C3C4C=CC(C4)C3C2=O)ccc1Br (stereo not drawn)	-7%	-15%	12µM*	1	-4	5%
CC(C)CNC(=O)c1ccc(NC(=O)c2cccs2)cc1	46%	?	11%	27*	62*	25%
O=C(Nc1cccc2cccnc12)c1ccc2c(c1)OCCO2	/	?	40%	67*	115*	4%
N=c1cc(C2(O)CCCCC2)n2c(nc3ccccc32)s1	76%	10µM*	?	48*	89*	5.8µM*
Cc1ccc(NC(=O)Nc2cccnc2)cc1Cl	?	-8%[46.1 µM]	?	37*	63*	10%[46.1 µM]
O=C(Nc1cccc(S(=O)(=O)N2CCCC2)c1)c1ccc2c(c1)OCO2	18%	-9%	6%	11	21	0%
Cc1nc(Nc2ccc3c(c2)OCO3)c2oc3ccccc3c2n1	?	3%	6%	39*	46*	39%
CCN(CC)C(=O)CCn1nc(-c2ccc(C)cc2)c2ccccc2c1=O	7.4µM*	-24%[46.1 µM]	-2%	1	-3	-21%[46.1 µM]
Cc1cc(C)cc(NC(=O)CCC(=O)N2CCSc3ccccc32)c1	63%	-18%[46.1 µM]	?	-2	9	/
Cc1ccc(-n2c(=O)c3cccnc3n2CC(=O)Nc2cccc(C)c2C)cc1	/	7%[46.1 µM]	/	/	/	/
CC(=O)Nc1nc(-c2ccc3ccccc3c2)cs1	336%	?	438%	38*	87*	?
O=C(COC(=O)c1c(Cl)cccc1Cl)Nc1cc(Cl)ccc1Oc1ccccc1	13µM*	/	?	5	-4	/
CC(C)(C)c1[nH]c2ccccc2c1/C=N/O	/	2%	-7%	1	-10	-8%
COc1ccc(OCCC(=O)OCC(=O)NC(=O)NC2CCCCC2)cc1	86%	13%	10%	4	16	?
CCOc1ccc(OCc2ccc(C(=O)NCC3CCCO3)o2)cc1 (stereo not drawn)	-9%	-2%	/	21	30	-9%
CCC1Oc2nc(SC)nnc2-c2ccccc2N1C(=O)c1ccccc1 (stereo not drawn)	-18%	-15%	-21%	16*	41	-25%
COc1ccc(CNCCSc2nnnn2-c2ccccc2)c(OC)c1	/	7%[46.1 µM]	/	/	/	-29%[46.1 µM]
SMILES	Pf growth 48h	LASV entry inh	Pf growth 96h	CHX counter	Shiga toxin inh	Marburg entry inh
Cc1nn(CCc2nn[nH]n2)c2nc(-c3ccc(C4CCCCC4)cc3)cc(C(F)(F)F)c12	5.2µM*	?	?	1	-8	-15%[46.1 µM]
CC(C)(C)n1ncc2c(=O)n(CC(=O)N3CCc4ccccc43)cnc21	20%	5%	?	12*	69*	21%
COc1cccc(NC(=O)CN(C)C(=O)c2ccc(OCC3CCCO3)cc2)c1 (stereo not drawn)	-10%	?	16%	/	/	27%
CC12CC(c3ccccc3O1)N(C(=O)c1ccco1)C(=O)N2c1ccccc1 (stereo not drawn)	-3%	5%	?	-1	-2	-7%
COc1cc2ncnc(NCc3cccs3)c2cc1OC	?	/	-24%	11	49	/
Cc1ccc(N=c2c([N+](=O)[O-])nn(-c3ccc4c(c3)OCCO4)n2O)c(Cl)c1	163%	/	-9%	35*	89*	/
O=C(C/C=N/OCc1ccc(Cl)cc1Cl)c1ccccc1	?	0%	0%	20*	47	-11%
Cc1ccc(C)c(C(=O)NC(C)c2ccc(-n3ccnc3)cc2)c1 (stereo not drawn)	?	-1%	?	4	-3	-17%
CC1CCN(c2nc3ccc(C(=O)NCc4ccccc4)cc3s2)CC1	/	9%[46.1 µM]	/	/	/	24%[46.1 µM]
Cc1ccc(OCC(=O)Nc2ccc(N3CCN(C(=O)c4ccco4)CC3)cc2)cc1	?	-1%[46.1 µM]	5.2µM*	2	6	?
Cc1cc(C)c2c(N)c(C(=O)C(C)(C)C)sc2n1	-20%	-1%	-10%[5.75 µM]	-1	-12	12%[46.1 µM]
C=CCNC(=S)N/N=C/c1ccc(-c2cccc([N+](=O)[O-])c2)o1	?	/	53%	16*	41*	/
NNC(=O)c1ccc2[nH]c3c(c2c1)CCCC3	19%	/	-4%	5	16	/
CC(C)c1ccc(NC(=O)NN2CCOCC2)cc1	i	-1%	50%	43*	138*	?
Cc1ccc(NC(=O)c2c(Cl)n(C)c3ccccc23)cc1	74%	-30%	53%	30*	38	?
O=C(NCCCN1CCOCC1)c1c(O)c2ccccc2[nH]c1=O	8%	0%	0%	-1	-5	0%
O=C(O)c1cc2c(ccc3ccccc32)oc1=O	/	/	0%	-4	-13	-4%
CCn1c(C)cc(/C=C2\C(=O)NC(=O)N(c3ccccc3C)C2=O)c1C	-1%	/	0%	-1	-10	/
CC(C)CC(C(=O)NC1CCCCC1)N(Cc1ccccc1)C(=O)c1snc(C(N)=O)c1N (stereo not drawn)	?	-29%[46.1 µM]	?	-3	4	?
COc1ccc(-c2cc(C(C)=O)c(C)n2CCC(=O)NC2CCCCC2)cc1	/	5%[46.1 µM]	/	/	/	/
Cc1ccc(NC(=S)NC(C)(C)C)c([N+](=O)[O-])c1	19%	-8%	?	26*	25	2%[46.1 µM]
CCCS(=O)(=O)c1c(S(=O)(=O)CCC)c2cc(-c3ccncc3)ccn2c1C(=O)OC	?	0%	-18%	-1	6	5.6µM*
